SMILES strings stand for the structures. Compounds without any hit were thinned out: in the full panel of roughly 83,000, 20% have a hit.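 Cells were grown in 96-well plates and exposed to the test compound at a single concentration for 48 hours; results are reported as percent growth, with values below 10 considered active.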 Unmarked numbers belong to inactive results. Activity calls are given as the source filed them.

The test system of this experiment is MDA-MB-468 breast. The experiment in a line: NCI-60 one-dose screen, 48 h (100 = growth as untreated, 0 = no growth, -100 = all killed). The note with it: 10 µM unless noted.
For `O=C(Nc1ccccc1CNc1nc(Nc2ccc(OCCN3CCCC3)cc2)ncc1Cl)NC1CCCCC1`, the growth is 89.4%.

Turning to `CC(=O)Nc1nc(C)c(C(=O)NN)s1`, the growth is 87.8%.

`COc1cccc2cc(N(C)c3nc(C)nc4ccsc34)ccc12`: the growth was 20.2%.

For `Cc1cc2nc3c4cccc(O)c4n(CCN(C)C)c3nc2cc1C`, the growth was 0.835% (active).

The record behind these values is PubChem BioAssay (NCI).
